Out of some 190,000 compounds screened, about 220 (0.12%) were called active. Another 2% or so got no clear call; they are omitted. What follows is part of a selection rich in actives, with near analogues and random picks from the rest. A number with no mark means an inactive call.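 Rule for the calls: active = GTP binding at least 20 percentage points away from the 100% baseline, in either direction, so actives lie on both sides; inconclusive = Compound likely fluorescent itself, or too few beads counted; inactive = the rest.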
These molecules were tested against Ras-related C3 botulinum toxin substrate 1 (Homo sapiens) (UniProt P63000) (assay: activated Rac1 mutant nucleotide binding changes – biochemical, bead-based flow cytometry, multiplex, fluorescent GTP, primary screen (AID 764)). Settings: GST-Rac1 activated beads, at 10 µM, actives lie on both sides, 100% means binding = to untreated wells.

Row | Compound | percent activity (GTP binding)
1 | CN1C=CC=C/C1=C1\SC(=S)N(Cc2ccccc2)C1=O | 97%
2 | CN(C)S(=O)(=O)c1ccc2oc(SCC(=O)Nc3ccccc3F)nc2c1 | 95%
3 | Cc1ccc(NC(=O)C(=O)NCc2ccco2)c(C)c1 | 98%
4 | C1CC1Cc1noc(CN2CCN(CC3CC3)CC2)n1 | 94%
5 | Cc1ccc(O)c(NC(=S)NC(=O)COc2ccc(Br)cc2)c1 | 92%
6 | Cc1cccc(NC(=O)Nc2ccc3c(c2)OCO3)n1 | 97%
7 | Cc1ccc(C(=O)Nc2cccc3ncccc23)cc1[N+](=O)[O-] | 94%
8 | COc1ccc(N2CCN(C(C)=C3C(=O)c4ccccc4C3=O)CC2)cc1 | 92%
9 | Cc1ccc(CN2CCN(Cc3cccc(C)n3)CC2CCO)cc1 (stereo unspecified) | 94%
10 | Cc1csc(NC(=O)Nc2ccccc2[N+](=O)[O-])n1 | 97%
11 | CCN1CCc2nc(NC(=O)c3cc(F)c(F)cc3Cl)sc2C1 | 95%
12 | COc1ccc(-c2nc(N)sc2C2(O)C(=O)Nc3c(Br)cc(F)cc32)cc1OC (stereo unspecified) | 95%
13 | O=C1c2ccccc2C(=O)N1CCC(O)C[N+](=O)[O-] (stereo unspecified) | 98%
14 | CCCCN(C(=O)c1ccc(OC(F)(F)F)cc1)c1c(N)n(CCC)c(=O)[nH]c1=O | 96%
15 | CN(C)S(=O)(=O)Oc1ccccc1C(=O)Nc1ccccc1Cl | 99%
16 | Cn1c(SCC(=O)NC2CCCCC2)nnc1-c1ccc(N)cc1 | 96%
17 | COc1ccc(OC)c(CNC(=O)c2cc(=O)[nH]c3ccc(S(=O)(=O)N4CCCC4)cc23)c1 | 95%
18 | CCC(C)(C)NC(=O)C(c1ccccn1)N(C(=O)c1csnn1)c1ccccc1 (stereo unspecified) | 96%
19 | Cc1nn(CC2CC2)c(=O)n1N(C)c1ncc(C(F)(F)F)cc1Cl | 96%
20 | Cn1cc(CN2CCCCC2c2ccccn2)c(-c2ccc3c(c2)OCCO3)n1 (stereo unspecified) | 97%
21 | CC(C)(C)CN1CCNC(=O)C1CC(=O)NC1Cc2ccccc2C1 (stereo unspecified) | 91%

Row | Compound | percent activity (GTP binding)
22 | Cn1cnnc1SCC(=O)NNC(=O)COc1ccc(Br)cc1 | 98%
23 | COc1cccc(CNn2cn[nH]c2=S)c1OCc1ccccc1 | 95%
24 | CC(C(=O)NCC1CCCCC1)N(C)Cc1cccc(Cl)c1 (stereo unspecified) | 95%
25 | Cc1[nH]c2ccccc2c1/C=C(/C#N)C(=O)NC(C)C | 95%
26 | CC(C)(C)NC(=O)NC(=O)COC(=O)C1(C)CC1(Cl)Cl (stereo unspecified) | 97%
27 | O=C(NCCOc1ccccc1F)Nc1ccc(Br)cc1 | 93%
28 | Cc1ccc(-n2cc(CN(C)Cc3nccn3C)c(-c3cccc(C)c3)n2)cc1 | 97%
29 | COc1c(F)c(F)c(C(=O)O)c(Nc2ccccc2C)c1F | 97%
30 | COc1cccc(OC)c1C(=O)NC(=S)Nc1ccc(N2CCOCC2)c(Cl)c1 | 95%
31 | O=C(CCNC(=O)Cn1ccc2ccccc2c1=O)NCCC1=CCCCC1 | 101%
32 | Cc1ccc(CN(Cc2cccnc2)C(=S)Nc2cc(Cl)ccc2C)cc1 | 95%
33 | CCC(=O)N1c2ccccc2NC2=C(C(=O)CCC2)C1c1ccco1 (stereo unspecified) | 98%
34 | CCc1ccc(N2CC(O)=C(c3nc4ccccc4c(=O)[nH]3)C2=N)cc1 | 94%
35 | CN(C)c1ccc2c(=O)[nH][nH]c(=O)c2c1 | 99%
36 | CCc1cc2c(=O)c(-c3nc4ccccc4n3C)c(CCCC(=O)O)oc2cc1OC(=O)C(C)(C)C | 94%
37 | Cn1c(N)c(C(=O)COC(=O)c2cnc(Cl)c(Cl)c2)c(=O)n(C)c1=O | 93%
38 | COc1cccc(Cn2cnc3c([N+](=O)[O-])c(C)c(C)cc32)c1 | 96%
39 | O=C(NC(=S)Nc1ccc(S(=O)(=O)Nc2ncccn2)cc1)c1cccc(Br)c1 | 92%
40 | O=C(c1ccc2ccccc2n1)N1CCN(c2ccccc2Cl)CC1 | 95%
41 | CN1CCN(c2ccc(NC(=O)c3ccc4c(c3)OCCO4)cc2Cl)CC1 | 98%
42 | COc1ccccc1NC(=O)c1c(Br)cnn1C | 95%

Row | Compound | percent activity (GTP binding)
43 | O=C(O)/C=C/c1cn(Cc2ccccc2)nc1-c1cccs1 | 130% [activator] (active)
44 | CCS(=O)(=O)c1ccc(O)c(NC(=O)COc2ccc(Cl)cc2)c1 | 95%
45 | CCOC(=O)c1c(C)[nH]c(C2=NNC(=NC(C)COC)SC2)c1C (stereo unspecified) | 97%
46 | CCOC(=O)C(C)n1nc(-c2ccccc2)c2ccccc2c1=O (stereo unspecified) | 96%
47 | CNC(=O)COc1ccc(S(=O)(=O)Nc2ccccc2)cc1 | 98%
48 | CCNC(=O)c1ccc(OCC(=O)Nc2ccc(F)cc2)c(OC)c1 | 94%
49 | COc1ccc(CCNC(=O)CN(c2ccccc2)S(C)(=O)=O)cc1 | 97%
50 | COc1cc(N2C(=O)c3ccccc3C2=O)c(Cl)cc1C(=O)OCC(=O)N1CCOCC1 | 97%
51 | COc1ccc(NC(=O)/C(C#N)=C\c2cc(OC)c(OCc3ccc(C(=O)O)cc3)cc2Br)cc1 | 89%
52 | O=C1CC(=O)Nc2cc(S(=O)(=O)N3CCN(c4cccc(C(F)(F)F)c4)CC3)ccc2N1 | 93%
53 | COc1ccc(C(=O)COC(=O)c2nn(C)c(=O)c3ccccc23)c(OC)c1 | 92%
54 | O=C(CC1CCCCC1)NCc1ccco1 | 92%
55 | NC(=O)C1CCN(C(=O)COc2cccc3cccnc23)CC1 | 95%
56 | O=C(O)CCN(Cc1ccccc1)S(=O)(=O)c1c(Cl)cccc1Cl | 95%
57 | Cn1cc(Cl)c(C(=O)NNC(=S)Nc2cccc(Cl)c2)n1 | 91%
58 | COc1cccc(CC(=O)N2CCCC(CCC(=O)N3CCN(c4ccccn4)CC3)C2)c1 (stereo unspecified) | 96%
59 | Cn1cccc1/C=C1\SC(=O)N(CC(=O)Nc2ccc(F)cc2)C1=O | 95%
60 | Cc1noc(C)c1/C=N/Nc1ccc2ccccc2n1 | 97%
61 | COc1cc(/C=C/C2=CC(C)(C)NC(=S)N2)cc(OC)c1OC | 94%

Source: PubChem BioAssay AID764 (NMMLSC, 2007)
